From PubChem BioAssay
Activity calls are given as the source filed them.

Key:
[1] = tested on: Human papillomavirus type 1a protein E7 (residues 44-93); assay: HPV1a E7 fragment binders on microarrays, primary screen, biochemical, small-molecule microarray, residues 44-93, 635 nm fluorescence (AID 1108); conditions: small-molecule microarray binding, fluorescence 635 nm; higher = more signal;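 further: E7 fragment applied at 1 µg/mL in TBST for 1 h at 4 C; score combines spot fluorescence with its signal to noise ratio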
[2] = modulators of HCV replicon luciferase signal, primary screen, HCV replication inhibitor project, Huh7 cells, luciferase reporter (AID 1109); conditions: 48 h, higher = more signal;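 further: huh7 hepatoma cells harbouring a luciferase neomycin HCV replicon reporter; luciferase luminescence as measure of HCV replicon replication; test concentration not given here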
[3] = target: Left-right determination factor 2 (Homo sapiens) (UniProt O00292); assay: LEFTY2 binders on small-molecule microarrays, primary screen, biochemical, small-molecule microarray, 635 nm fluorescence scan (AID 1110); conditions: LEFTY2 binding, higher = more signal
Left-right determination factor 2 (Homo sapiens), sequence (O00292 whole entry, looked up): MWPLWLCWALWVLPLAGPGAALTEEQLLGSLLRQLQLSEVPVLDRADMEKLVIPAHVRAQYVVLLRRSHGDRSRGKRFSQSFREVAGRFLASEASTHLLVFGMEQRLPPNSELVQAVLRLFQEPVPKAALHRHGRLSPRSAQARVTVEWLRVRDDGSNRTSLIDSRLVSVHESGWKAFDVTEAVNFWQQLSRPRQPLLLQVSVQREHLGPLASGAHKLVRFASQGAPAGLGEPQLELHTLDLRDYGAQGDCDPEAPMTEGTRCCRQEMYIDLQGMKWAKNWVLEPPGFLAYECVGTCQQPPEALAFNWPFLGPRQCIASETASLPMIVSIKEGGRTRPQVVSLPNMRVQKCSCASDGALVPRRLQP

[4] = target: Calmodulin-1 (Homo sapiens) (UniProt P0DP23); assay: CALM1 binders on microarrays, EGTA buffer, profiling panel, biochemical, small-molecule microarray, Cy5-labelled CALM1 (AID 1111); conditions: Cy5-CALM1 binding fluorescence, higher = more signal;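 further: labelled calmodulin applied in Tris saline Tween buffer holding calcium plus EGTA and DTT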
[5] = target: Calmodulin-1 (Homo sapiens) (UniProt P0DP23); assay: calcium-bound CALM1 binders on microarrays, profiling panel, artefact control for SMM control-protein annotation, biochemical, small-molecule microarray, Cy5-labelled CALM1, plus calcium (AID 1112); conditions: Cy5-CALM1 binding fluorescence, higher = more signal;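 further: score merges spot fluorescence with signal to noise from triplicate slides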
[6] = small-molecule microarray binders of probe aWnt5a, primary screen, biochemical, biotinylated probe, 635/667 nm fluorescence (AID 1113); conditions: higher = more signal;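 further: score merges 667 nm fluorescence intensity with signal-to-noise per printed feature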
[7] = small-molecule microarray binders of probe aShh, primary screen, biochemical, biotinylated probe, 635/667 nm fluorescence (AID 1114); conditions: higher = more signal;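 further: probe is biotin-labelled aShh protein from a stem cell growth factor screen; measures binding of labelled protein to compounds printed on the slide; score merges feature fluorescence at 667 nm with signal-to-noise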
[8] = small-molecule microarray binders of probe aNog, primary screen, biochemical, biotinylated probe, 635/667 nm fluorescence (AID 1115); conditions: higher = more signal;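 further: probe is biotinylated aNog protein used at 0.15 µg/mL for 1 h at 4 C; z-score combines 667 nm fluorescence of each spot with its signal to noise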
[9] = target: Torsin-1A-interacting protein 1 (Homo sapiens) (UniProt Q5JTV8); assay: LAP1 binders from COS7 cell lysate, primary screen, small-molecule microarray, 635/667 nm fluorescence (AID 1116); conditions: COS7-hLAP1 lysate binding, 635 nm fluorescence, higher = more signal
Torsin-1A-interacting protein 1 (Homo sapiens), sequence (Q5JTV8 whole entry, looked up): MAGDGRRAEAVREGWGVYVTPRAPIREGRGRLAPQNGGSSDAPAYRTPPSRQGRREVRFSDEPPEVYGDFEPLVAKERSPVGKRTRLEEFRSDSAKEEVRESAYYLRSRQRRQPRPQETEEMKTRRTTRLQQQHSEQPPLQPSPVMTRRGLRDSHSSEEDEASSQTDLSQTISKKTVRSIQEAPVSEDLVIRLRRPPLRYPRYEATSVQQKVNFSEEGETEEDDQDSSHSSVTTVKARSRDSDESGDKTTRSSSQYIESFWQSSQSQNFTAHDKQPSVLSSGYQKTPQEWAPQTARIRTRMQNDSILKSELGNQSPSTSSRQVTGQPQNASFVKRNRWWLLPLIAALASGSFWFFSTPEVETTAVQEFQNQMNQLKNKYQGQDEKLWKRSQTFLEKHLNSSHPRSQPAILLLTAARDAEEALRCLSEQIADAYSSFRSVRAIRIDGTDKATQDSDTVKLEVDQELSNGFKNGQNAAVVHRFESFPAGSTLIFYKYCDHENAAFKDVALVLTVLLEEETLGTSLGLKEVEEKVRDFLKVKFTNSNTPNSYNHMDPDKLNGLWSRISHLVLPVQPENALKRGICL

[10] = target: Alpha-bungarotoxin (Bungarus multicinctus) (UniProt P60615); assay: alpha-bungarotoxin binders on microarray, profiling panel, artefact control for SMM control protein annotation, biochemical, small-molecule microarray, Alexa647 label, 635/667 nm fluorescence (AID 1117); conditions: alpha-BTX-A647 binding fluorescence, higher = more signal
Alpha-bungarotoxin (Bungarus multicinctus), sequence (P60615 whole entry, looked up): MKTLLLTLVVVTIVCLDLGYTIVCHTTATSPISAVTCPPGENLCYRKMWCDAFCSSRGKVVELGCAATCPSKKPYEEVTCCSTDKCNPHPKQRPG

Albumin (Bos taurus) = Albumin (Bos taurus) (UniProt P02769); assay: bovine serum albumin binders on microarray, profiling panel, artefact control for SMM control protein annotation, biochemical, small-molecule microarray, Alexa647 label, 635/667 nm fluorescence (AID 1118); conditions: BSA-A647 binding, fluorescence 635 nm, higher = more signal;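 further: score merges 667 nm emission intensity and signal-to-noise per printed compound spot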
Albumin (Bos taurus), sequence (P02769 whole entry, looked up): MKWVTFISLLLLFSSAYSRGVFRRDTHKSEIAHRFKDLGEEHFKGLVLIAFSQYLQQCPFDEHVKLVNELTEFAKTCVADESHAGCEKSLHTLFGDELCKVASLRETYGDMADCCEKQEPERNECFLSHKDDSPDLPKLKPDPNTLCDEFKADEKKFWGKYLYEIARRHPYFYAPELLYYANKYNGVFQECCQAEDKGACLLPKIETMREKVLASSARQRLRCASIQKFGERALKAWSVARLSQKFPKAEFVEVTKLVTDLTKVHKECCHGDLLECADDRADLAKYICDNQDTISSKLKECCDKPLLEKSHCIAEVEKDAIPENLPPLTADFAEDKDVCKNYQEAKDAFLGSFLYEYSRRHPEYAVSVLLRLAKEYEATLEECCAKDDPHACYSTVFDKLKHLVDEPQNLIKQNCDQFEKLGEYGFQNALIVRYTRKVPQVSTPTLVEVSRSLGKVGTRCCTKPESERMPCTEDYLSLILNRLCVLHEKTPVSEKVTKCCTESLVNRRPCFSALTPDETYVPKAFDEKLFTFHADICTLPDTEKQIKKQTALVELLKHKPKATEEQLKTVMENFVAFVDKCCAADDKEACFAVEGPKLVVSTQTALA

[11] = small-molecule microarray binders of probe aXIP, primary screen, biochemical, NeuroSMM set, 635/667 nm fluorescence (AID 1119); conditions: higher = more signal, called active from +8 up or from −8 down;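 further: probe is the protein aXip251-270 applied at 1 µg/mL to compound-printed slides; binding of probe to printed compounds measured as 667 nm fluorescence plus signal to noise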
[12] = small-molecule binders of probe aNOTCH3, primary screen, biochemical, small-molecule microarray, 635/667 nm fluorescence (AID 1120); conditions: higher = more signal;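 further: probe is a biotin-tagged antibody raised against NOTCH3 rather than NOTCH3 protein; score merges spot fluorescence near 667 nm with spot signal to noise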
[13] = small-molecule binders of probe aNOTCH2, primary screen, biochemical, small-molecule microarray, 635/667 nm fluorescence (AID 1121); conditions: higher = more signal;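 further: score merges feature fluorescence read at 667 nm with its signal to noise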
[14] = target: Carbonic anhydrase 2 (Homo sapiens) (UniProt P00918); assay: CAII small-molecule binders, profiling panel, biochemical, small-molecule microarray, Alexa647-labelled CAII (AID 1122); conditions: CAII-A647 binding fluorescence, higher = more signal
[15] = COS7 lysate on small-molecule microarray, probe aHis, 635 nm (AID 1123); conditions: COS7 cell lysate, fluorescence, higher = more signal;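 further: z-score combines 667nm fluorescence intensity with signal-to-noise per printed compound spot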
[16] = compound binding in COS7 lysate, probe aLAP1, primary screen, cell lysate, small-molecule microarray (AID 1124); conditions: probe aLAP1, fluorescence, higher = more signal;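 further: lysate comes from COS7 cells expressing LAP1 and is applied at 0.3 µg/mL; score merges spot fluorescence near 667 nm with signal-to-noise over triplicate slides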
Sam68 (KHDRBS1) = assay: Sam68 small-molecule binders, primary screen, biochemical, small-molecule microarray, 635 nm fluorescence (AID 1125); conditions: small-molecule microarray binding, higher = more signal;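 further: score merges 667 nm channel intensity with signal to noise over triplicate slides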
[17] = tested on: Chordin-like protein 2 (CHRDL2); assay: CHRDL2 small-molecule binders, primary screen, biochemical, small-molecule microarray, 635 nm fluorescence (AID 1126); conditions: small-molecule microarray binding, fluorescence 635 nm; higher = more signal;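 further: printed compound slides probed with Chrdl2 protein at 4 µg/mL for 1 h at 4 C; score merges 667 nm emission intensity with signal to noise over three replicate slides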
[18] = target: Concanavalin-A (Canavalia ensiformis) (UniProt P02866); assay: ConA small-molecule binders, primary screen, artefact control for SMM control protein annotation, biochemical, small-molecule microarray, Alexa647 label, 635 nm (AID 1127); conditions: ConA-A647 binding fluorescence, higher = more signal;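 further: z combines 667 nm emission intensity with signal-to-noise across three replicate slides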
Concanavalin-A (Canavalia ensiformis), sequence (P02866 whole entry, looked up): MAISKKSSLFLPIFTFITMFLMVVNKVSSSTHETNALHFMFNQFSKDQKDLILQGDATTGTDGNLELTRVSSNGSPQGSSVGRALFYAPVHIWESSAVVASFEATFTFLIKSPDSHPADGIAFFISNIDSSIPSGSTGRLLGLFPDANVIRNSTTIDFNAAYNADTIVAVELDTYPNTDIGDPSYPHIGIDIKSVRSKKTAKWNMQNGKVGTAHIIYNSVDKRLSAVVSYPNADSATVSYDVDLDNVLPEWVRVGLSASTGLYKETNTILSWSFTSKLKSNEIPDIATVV

| Structure (SMILES) | composite z-score [1] | z-score [2] | composite z-score [3] | composite z-score [4] | composite z-score [5] | composite z-score [6] | composite z-score [7] | composite z-score [8] | composite z-score [9] | composite z-score [10] | composite z-score (Albumin (Bos taurus)) | composite Z-score [11] | composite z-score [12] | composite z-score [13] | composite z-score [14] | composite z-score [15] | composite z-score [16] | composite z-score (Sam68 (KHDRBS1)) | composite z-score [17] | composite z-score [18] |
| --- | --- | --- | --- | --- | --- | --- | --- | --- | --- | --- | --- | --- | --- | --- | --- | --- | --- | --- | --- | --- |
| COC(=O)[C@@]1(Cc2ccc(F)cc2)[C@H]2c3cc(C(=O)N(C)C)n(Cc4ccccn4)c3C[C@H]2CN1C(=O)c1ccccc1 | 1.4 | -1.39 | 0.256 | 0.63 | 0.681 | -0.195 | -0.333 | 0.535 | 1.11 | 0.0404 | 0.979 | -0.91 (inactive) | 1.15 | -0.168 | 0.908 | 2.46 | 1.08 | 1.19 | -0.552 | 0.481 |
| CCCNC(=O)[C@@]1(c2ccc([N+](=O)[O-])cc2)CC(=O)N(CC23CC4CC(CC(C4)C2)C3)[C@@H]1c1ccc(CO)cc1I | 0.0836 | -3.32 | 0.152 | 0.838 | 0.94 | -0.0303 | 0.166 | 0.431 | -0.421 | 0.695 | 0.41 | 0.609 (inactive) | 0.216 | 0.126 | 0.118 | 1.33 | 0.137 | 0.974 | -0.366 | 0.519 |
| CC[C@@H]1C=C(C(=O)O)[C@H](c2ccc(C(C)C)cc2)N1S(=O)(=O)c1ccc(C)cc1 | 1.27 | -0.868 | 0.615 | 2.38 | 0.692 | 0.019 | 0.519 | -0.443 | 2.19 | 2.12 | 0.987 | 1.1 (inactive) | 0.42 | 0.346 | 0.796 | 2.85 | 1.63 | 1.3 | -0.557 | 1.21 |
| CCCC[C@@H]1C[C@H]1[C@@H](NC(=O)c1ccccc1)c1ccccc1 | 0.305 | -0.978 | -0.137 | -0.0221 | 0.635 | 0.298 | 0.121 | 2.11 | -0.192 | 0.012 | 0.0945 | 0.103 (inactive) | 0.667 | 0.253 | -0.0524 | 0.506 | -0.159 | 0.138 | -0.608 | -0.482 |
| NC(=O)[C@@]1(CCS(=O)(=O)c2ccccc2)N=C(c2ccc(OCCCO)cc2)O[C@H]1c1ccccc1 | 1.49 | -2.05 | -0.38 | 1.37 | 0.699 | 0.0845 | 0.396 | 1.28 | 1.89 | 1.42 | 0.737 | -0.0775 (inactive) | 0.0793 | -0.0531 | 0.801 | 2.86 | 0.821 | 1.2 | -1.12 | 1.14 |
| CCCNC(=O)[C@@]1(C)c2ccccc2C(=O)N(Cc2cc(F)cc(C(F)(F)F)c2)[C@H]1c1ccc(CO)cc1 | 0.843 | -0.372 | -0.742 | 0.685 | 0.499 | -0.0405 | 0.0469 | 1.03 | 0.296 | -0.0457 | 0.695 | 0.373 (inactive) | -0.201 | -0.0569 | 0.587 | 2.24 | -0.337 | -0.0127 | -1.76 | -0.365 |
| CN1C(=O)C2C=CC(C(O)C(c3ccccc3)c3ccccc3)N(Nc3ccccc3)C2C1=O (stereo not given) | 1.42 | -1.13 | -0.0076 | 1.29 | 0.567 | 0.137 | 0.216 | 0.713 | 0.597 | 1.34 | 0.959 | 0.462 (inactive) | 0.466 | 0.0018 | 0.453 | 2.72 | -0.167 | 1.31 | 0.106 | 1.16 |
| CC(C)NC(=O)[C@@]1(c2ccc([N+](=O)[O-])cc2)CC(=O)N(C(C)C)[C@@H]1c1ccc(CO)cc1 | 0.559 | -0.176 | -1.86 | -0.678 | -0.56 | -0.197 | 0.0899 | -0.311 | -0.534 | -0.125 | 0.697 | 0.461 (inactive) | -0.399 | -0.176 | 0.718 | 0.859 | 0.723 | 0.0001 | -1.66 | -0.0183 |
| CC(C)C[C@@H]1NC(=O)[C@@H]2C[C@H](C(=O)NCCCCN(C)C)[C@H](c3ccc(O)cc3)N2C1=O | -0.256 | -0.556 | -1.58 | -0.685 | 0.33 | -0.0977 | -0.0553 | -0.0791 | 0.864 | -0.318 | -0.0836 | 0.0699 (inactive) | -0.236 | -0.124 | 0.335 | 0.732 | 0.148 | 0.225 | -0.631 | -0.0663 |
| Cc1ccc(S[C@]2(C(=O)NCC(C)C)CC(=O)N(Cc3ccccc3)[C@@H]2c2ccc(CO)cc2)cc1 | 0.725 | -1.99 | -1.83 | -0.624 | -0.249 | -0.141 | -0.0904 | 0.596 | 0.769 | 0.147 | 0.397 | 0.941 (inactive) | -0.406 | 0.0196 | 0.748 | 1.78 | 0.984 | -0.0273 | -2.02 | -1.1 |
| COCCOC(=O)N1C(=O)[C@@]2(c3cc(C#CC4=CCCCC4)ccc31)[C@H](C(=O)N1CCN(c3ncccn3)CC1)[C@H]1C(=O)O[C@H](c3ccccc3)[C@H](c3ccccc3)N1[C@@H]2c1ccc(OCCO)cc1 | 0.973 | -1.46 | 0.819 | 0.585 | -0.252 | 0.0026 | -0.229 | 0.749 | 1.48 | 0.229 | 0.565 | -0.274 (inactive) | -0.0345 | 0.108 | 0.278 | 0.676 | 0.358 | 1.17 | 0.926 | 1.04 |
